Data: PubChem BioAssay (EPA / NIEHS)
Where “and” joins values, the source holds several entries; their conditions need not be identical. Equal values may be shown once. Results filed as inconclusive are left out. Calls of active or inactive are those of the source. How the source made its calls, unless noted: active means hit-call score of the fitted dose curve at least 0.9, where 1 is the maximum; inactive means score below 0.9.

What was measured:
[1] = CCTE_Shafer_MEA_acute_spike_number: CCTE's Neural Acute Assay for Total Number of Spikes, Shafer Lab (AID 2284008);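 on AC50: curve fitted for decrease in spike count so AC50 reflects inhibitors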
In short: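 Using an adaptive detector set to 8x rms noise, spikes were counted in 40-min windows before and after compound addition (0.03-40 uM) to rat cortical networks at 37 C; the well-level change from baseline was analysed relative to DMSO.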

[2] = CCTE_Shafer_MEA_acute_firing_rate_mean: CCTE's Neural Acute Assay for Mean Firing Rate, Shafer Lab (AID 2284009);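 further: analyzed for loss of signal so actives lower firing rate relative to DMSO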
In short: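 Percent change in well-mean firing rate was derived from extracellular spikes detected at 8x rms noise (300-5000 Hz band-pass) before and after a 40-min compound exposure. Cultures were primary rat cortical neurons, tested at 0.03-40 uM.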

[3] = read-out: Monokine induced gamma interferon (MIG), CXCL9 (gene 4283); assay: BSK_KF3CT_MIG: BioMAP Diversity Plus: KF3CT Assay for Monokine induced gamma interferon (MIG) Biomarker Activity (AID 2284248); settings: primary human keratinocytes with fibroblasts
In short: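 MIG in dosed human skin co-cultures was measured by ELISA at 24 h, relative to DMSO.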

[4] = read-out: Plasminogen activator inhibitor-1 (PAI1), SERPINE1 (gene 5054); assay: BSK_KF3CT_PAI1: BioMAP Diversity Plus: KF3CT Assay for Plasminogen activator inhibitor-1 (PAI1) Biomarker Activity (AID 2284252); settings: primary human keratinocytes with fibroblasts
In short: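 ELISA read-out of PAI-1 taken 24 h after chemical treatment of a human skin primary co-culture of keratinocytes and foreskin fibroblasts. Increases over DMSO-treated wells defined activity.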

[5] = read-out: Interleukin-8 (IL8), CXCL8 (gene 3576); assay: BSK_KF3CT_IL8: BioMAP Diversity Plus: KF3CT Assay for Interleukin-8 (IL8) Biomarker Activity (AID 2284254); settings: primary human keratinocytes with fibroblasts
In short: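 Using parallel SRB-stained cultures to flag overt toxicity, the study quantified IL-8 by ELISA in human keratinocyte–foreskin fibroblast co-cultures 24 h after dosing, with DMSO as negative control and baseline.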

[6] = read-out: Interleukin-8 (IL8), CXCL8 (gene 3576); assay: BSK_BE3C_IL8: BioMAP Diversity Plus: BE3C Assay for Interleukin-8 (IL8) Biomarker Activity (AID 2284280); settings: primary human bronchial epithelial cells
In short: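 IL-8 signal gain, normalised to DMSO vehicle, was scored after a 24 h chemical exposure of primary human bronchial epithelial cells, with detection by ELISA.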

[7] = read-out: Plasminogen activator inhibitor-1 (PAI1), SERPINE1 (gene 5054); assay: BSK_CASM3C_PAI1: BioMAP Diversity Plus: CASM3C Assay for Plasminogen activator inhibitor-1 (PAI1) Biomarker Activity (AID 2284284); settings: primary human coronary artery smooth muscle cells;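 further: PAI-1 protein level measured by ELISA 24 h after dosing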
[8] = read-out: Intercellular Adhesion Molecule 1 (ICAM1), ICAM1 (gene 3383); assay: BSK_hDFCGF_ICAM1: BioMAP Diversity Plus: hDFCGF Assay for Intercellular Adhesion Molecule 1 (ICAM1) Biomarker Activity (AID 2284287); settings: primary human foreskin fibroblasts
In short: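 Primary human foreskin fibroblasts (hDFCGF system) dosed with chemical; ICAM-1 quantified by ELISA at 24 h relative to DMSO. Parallel SRB total-protein staining to assess overt cytotoxicity.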

[9] = target: Transcription factor E2F1 (Homo sapiens) (UniProt Q01094); assay: ATG_E2F_CIS: Attagene CIS-FACTORIAL HepG2 Assay for human E2F Transcription Factor 1 (AID 2282935); settings: HepG2 Attagene cis-reporter, E2F reporter RNA transcripts; actives raise or lower the signal
In short: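 Cis-element reporter mRNA induction in transiently transfected HepG2, 24 h exposure. Activity fitted in both directions relative to DMSO negative control.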

[10] = target: Hepatocyte nuclear factor 3-beta (Homo sapiens) (UniProt Q9Y261); assay: ATG_FoxA2_CIS: Attagene CIS-FACTORIAL HepG2 Assay for human Forkhead box A2 (FOXA2) (AID 2282942); settings: HepG2 cis-reporter transcription factor activity, 24 h; actives raise or lower the signal
In short: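 HepG2 cells transiently transfected with multiple cis-regulated reporter transcription units, dosed for 24 h. Reporter mRNA measured by RT-PCR, 6-FAM labelling, HpaI digestion and capillary electrophoresis; bidirectional fitting against DMSO baseline.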

[11] = ATG_GRE_CIS: Attagene CIS-FACTORIAL HepG2 Assay for human Glucocorticoid Response Elements (GRE) (AID 2282947); settings: HepG2 GRE cis-reporter, Attagene multiplex mRNA; actives raise or lower the signal
In short: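 Transient MRTU transfection of human HepG2 liver cells; cis-regulated reporters report endogenous factors. 24 h dosing → RNA isolation → RT-PCR → 6-FAM primer extension → HpaI cut → CE fragment analysis. Bidirectional fit, DMSO negative control.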

[12] = ATG_M_32_TRANS: Attagene TRANS-FACTORIAL HepG2 Assay for M32 Transcription Factor (Internal Marker) (AID 2282984; active means hit-call score of the fitted dose curve at least 0.9, where 1 is the maximum;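 further: transcript level of a background control reporter unit measured by RT-PCR and capillary electrophoresis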); settings: HepG2 Attagene TRANS M32 internal marker reporter
In short: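 Measures reporter mRNA induction in human HepG2 liver cells after 24 h chemical treatment. Transcripts from transiently transfected GAL4-UAS reporter units are amplified, fluorescently labelled and sized by capillary electrophoresis; gain of signal relative to DMSO.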

[13] = target: Transcriptional activator Myb (Homo sapiens) (UniProt P10242); assay: ATG_Myb_CIS: Attagene CIS-FACTORIAL HepG2 Assay for human Myeloblastosis (Myb) Proto-Oncogene Transcription Factor (AID 2282986); settings: HepG2 Attagene CIS-FACTORIAL Myb reporter transcription; actives raise or lower the signal
In short: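 HepG2 cells were transiently transfected with cis-regulated multiple reporter transcription units reflecting endogenous Myb activity, then exposed to compound for 24 hours. Reporter mRNA was measured by RT-PCR with capillary electrophoresis; bidirectional fitting versus DMSO baseline.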

[14] = ATG_NF_kB_CIS: Attagene CIS-FACTORIAL HepG2 Assay for human Nuclear Factor Kappa B (NF-kB) (AID 2282991); settings: HepG2 Attagene cis-factorial NF-kB reporter mRNA; actives raise or lower the signal
In short: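 HepG2 cells transiently transfected with multiplexed cis-element reporter units measuring endogenous transcription factor activity; reporter mRNA read 24 h after dosing by RT-PCR, fluorescent labelling, HpaI digestion and capillary electrophoresis. Bidirectional fit against DMSO baseline.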

[15] = ACEA_ER_AUC_viability: ACEA Biosciences xCELLigence Real-Time Cell Analysis on Estrogen Receptor Agonism for Viability (AID 2283782; active means hit-call score of the fitted dose curve at least 0.9, where 1 is the maximum;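 further: continuous compound exposure with impedance area under curve over 80 h; hit means loss of impedance signal meaning reduced cell growth or viability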)
In short: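 T-47D; phenol red-free RPMI1640 + 10% CS-FBS; 8 conc., 1:4 serial, max 100 uM final, ≤0.5% DMSO; n = 2; continuous exposure; impedance monitored to 80 h post-dose; AUC vs DMSO.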

[16] = CCTE_Harrill_HTTr_CellCount_MCF7: CCTE's Cell Proliferation Assessment for the High-Throughput Transcriptomics (HTTr) Platform, Harrill Lab (AID 2284012; active means hit-call score of the fitted dose curve at least 0.9, where 1 is the maximum;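 further: count of Hoechst-stained nuclei per well by high-content imaging in MCF-7 cells; intended direction is loss of nuclei count meaning fewer cells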)
In short: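 Chemicals in eight-point dilution series are added to MCF-7 cells for six hours, nuclei are stained with Hoechst and imaged, and per-well nuclei counts are fitted in both directions relative to DMSO controls.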

[17] = ATG_M_19_TRANS: Attagene TRANS-FACTORIAL HepG2 Assay for M19 Transcription Factor (Internal Marker) (AID 2282974; active means hit-call score of the fitted dose curve at least 0.9, where 1 is the maximum); settings: HepG2 Attagene TRANS-FACTORIAL M19 internal marker reporter
In short: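 HepG2 cells transiently transfected with multiple GAL4-UAS reporter transcription units were exposed to chemicals for 24 h. Reporter mRNA was read by RT-PCR, 6-FAM primer extension, HpaI digestion and capillary electrophoresis; gain of signal fitted relative to DMSO.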

[18] = target: Oxysterols receptor LXR-beta (Homo sapiens) (UniProt P55055); assay: ATG_LXRb_TRANS: Attagene TRANS-FACTORIAL HepG2 Assay for human Liver X Receptor beta (LXRb) (AID 2282981; active means hit-call score of the fitted dose curve at least 0.9, where 1 is the maximum); settings: HepG2 Attagene TRANS GAL4-LXRb reporter, mRNA
In short: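 Transient transfection HepG2 (multiplexed RTUs, GAL4-UAS); NR-Gal4 chimera; 24 h exposure; RNA → RT-PCR → 6-FAM primer extension → HpaI → CE; increase vs DMSO.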

[19] = target: Myc proto-oncogene protein (Homo sapiens) (UniProt P01106); assay: ATG_Myc_CIS: Attagene CIS-FACTORIAL HepG2 Assay for human Myelocytomatosis (Myc) Proto-Oncogene Transcription Factor (AID 2282990); settings: HepG2, Attagene cis-reporter transcription factor activity; actives raise or lower the signal
In short: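 After 24 h chemical treatment of HepG2 cells carrying multiplexed cis-regulated reporter constructs, reporter transcripts quantified by RT-PCR and capillary electrophoresis of fluorescent fragments. Gain or loss fitted against DMSO baseline.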

[20] = target: mouse Estrogen Receptor alpha (Era), Esr1 (gene 13982) (UniProt P19785); assay: NVS_NR_mERa: NovaScreen (NVS) Nuclear Receptor Binding Assay for mouse Estrogen Receptor alpha (Era) (AID 2283378; active means hit-call score of the fitted dose curve at least 0.9, where 1 is the maximum;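 further: hit means loss of bound radioligand signal relative to DMSO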)
In short: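 Measurements come from scintillation counting after filtration, taken 18 hours after chemicals were added to a cell-free mouse Era preparation with radioligand. Screening was duplicate at 25 uM, with concurrent positive and negative controls and confirmatory concentration series for actives.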

Measured: AC50

Chain of Hepatocyte nuclear factor 3-beta (Homo sapiens) (Q9Y261 whole entry, looked up): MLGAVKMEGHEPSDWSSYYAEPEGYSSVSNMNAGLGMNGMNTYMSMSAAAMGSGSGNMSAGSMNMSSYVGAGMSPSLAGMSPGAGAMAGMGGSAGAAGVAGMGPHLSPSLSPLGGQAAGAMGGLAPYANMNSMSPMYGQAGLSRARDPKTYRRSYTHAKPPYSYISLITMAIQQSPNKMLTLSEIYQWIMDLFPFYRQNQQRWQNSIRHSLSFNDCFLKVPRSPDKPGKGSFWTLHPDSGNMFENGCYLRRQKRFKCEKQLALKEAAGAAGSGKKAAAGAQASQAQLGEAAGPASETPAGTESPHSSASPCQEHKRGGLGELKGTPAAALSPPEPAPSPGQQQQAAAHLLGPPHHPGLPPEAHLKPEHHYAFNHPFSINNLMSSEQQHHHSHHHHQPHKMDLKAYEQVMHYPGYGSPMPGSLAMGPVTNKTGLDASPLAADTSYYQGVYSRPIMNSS
Chain of Transcriptional activator Myb (Homo sapiens) (P10242 whole entry, looked up): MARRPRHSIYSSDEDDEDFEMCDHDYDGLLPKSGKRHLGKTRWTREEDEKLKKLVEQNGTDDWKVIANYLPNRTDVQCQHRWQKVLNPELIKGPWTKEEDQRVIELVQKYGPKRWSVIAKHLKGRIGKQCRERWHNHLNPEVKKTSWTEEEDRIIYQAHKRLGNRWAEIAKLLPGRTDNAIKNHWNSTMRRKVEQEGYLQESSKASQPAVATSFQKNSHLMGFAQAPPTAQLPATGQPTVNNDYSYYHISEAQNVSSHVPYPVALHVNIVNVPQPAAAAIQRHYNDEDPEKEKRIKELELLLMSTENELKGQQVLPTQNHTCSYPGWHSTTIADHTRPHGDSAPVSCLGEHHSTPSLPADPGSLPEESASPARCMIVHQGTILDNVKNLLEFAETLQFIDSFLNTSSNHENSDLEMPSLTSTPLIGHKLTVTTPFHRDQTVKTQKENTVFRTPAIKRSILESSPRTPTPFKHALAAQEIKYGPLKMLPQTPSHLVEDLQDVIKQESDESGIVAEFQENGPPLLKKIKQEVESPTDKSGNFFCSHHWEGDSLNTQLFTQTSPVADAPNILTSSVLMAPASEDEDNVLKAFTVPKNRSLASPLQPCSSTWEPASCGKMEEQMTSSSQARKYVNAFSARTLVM
Chain of Myc proto-oncogene protein (Homo sapiens) (P01106 whole entry, looked up, the tested form may be a part): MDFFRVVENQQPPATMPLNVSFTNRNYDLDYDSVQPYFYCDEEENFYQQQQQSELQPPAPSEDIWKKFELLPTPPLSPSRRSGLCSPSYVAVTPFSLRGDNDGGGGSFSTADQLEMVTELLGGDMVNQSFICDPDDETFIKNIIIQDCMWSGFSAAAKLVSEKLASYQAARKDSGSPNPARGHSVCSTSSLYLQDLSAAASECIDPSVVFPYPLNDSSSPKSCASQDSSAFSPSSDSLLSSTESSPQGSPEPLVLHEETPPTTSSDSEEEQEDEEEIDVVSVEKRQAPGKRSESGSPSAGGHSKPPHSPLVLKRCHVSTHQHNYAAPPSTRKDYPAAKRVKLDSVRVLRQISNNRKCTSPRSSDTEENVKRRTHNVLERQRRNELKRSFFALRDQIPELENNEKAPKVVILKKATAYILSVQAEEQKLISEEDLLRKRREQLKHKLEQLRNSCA
Chain of Transcription factor E2F1 (Homo sapiens) (Q01094 whole entry, looked up): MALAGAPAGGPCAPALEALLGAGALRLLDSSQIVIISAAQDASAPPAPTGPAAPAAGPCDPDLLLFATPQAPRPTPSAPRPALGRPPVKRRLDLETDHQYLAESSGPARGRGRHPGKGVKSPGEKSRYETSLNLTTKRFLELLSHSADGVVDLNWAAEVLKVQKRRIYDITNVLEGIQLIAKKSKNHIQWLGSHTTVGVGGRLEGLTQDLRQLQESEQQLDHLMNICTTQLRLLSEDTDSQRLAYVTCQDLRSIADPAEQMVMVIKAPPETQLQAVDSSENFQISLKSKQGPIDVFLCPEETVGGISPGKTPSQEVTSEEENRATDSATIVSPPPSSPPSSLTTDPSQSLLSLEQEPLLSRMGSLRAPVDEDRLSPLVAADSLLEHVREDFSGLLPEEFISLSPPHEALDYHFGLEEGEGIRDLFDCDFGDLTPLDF
Chain of Oxysterols receptor LXR-beta (Homo sapiens) (P55055 whole entry, looked up, the tested form may be a part): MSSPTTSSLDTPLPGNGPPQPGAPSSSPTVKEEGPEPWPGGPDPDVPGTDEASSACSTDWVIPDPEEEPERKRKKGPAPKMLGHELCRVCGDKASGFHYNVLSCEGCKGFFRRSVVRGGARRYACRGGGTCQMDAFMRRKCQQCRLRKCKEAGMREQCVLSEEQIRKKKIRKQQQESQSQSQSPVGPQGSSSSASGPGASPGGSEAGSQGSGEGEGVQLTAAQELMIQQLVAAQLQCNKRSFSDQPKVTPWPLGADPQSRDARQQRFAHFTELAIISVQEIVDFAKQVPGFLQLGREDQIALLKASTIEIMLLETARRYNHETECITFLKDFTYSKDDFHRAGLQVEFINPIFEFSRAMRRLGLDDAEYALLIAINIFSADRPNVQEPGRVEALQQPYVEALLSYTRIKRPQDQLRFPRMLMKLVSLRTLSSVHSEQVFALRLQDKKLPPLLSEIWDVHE
Chain of mouse Estrogen Receptor alpha (Era), Esr1 (gene 13982) (P19785 whole entry, looked up): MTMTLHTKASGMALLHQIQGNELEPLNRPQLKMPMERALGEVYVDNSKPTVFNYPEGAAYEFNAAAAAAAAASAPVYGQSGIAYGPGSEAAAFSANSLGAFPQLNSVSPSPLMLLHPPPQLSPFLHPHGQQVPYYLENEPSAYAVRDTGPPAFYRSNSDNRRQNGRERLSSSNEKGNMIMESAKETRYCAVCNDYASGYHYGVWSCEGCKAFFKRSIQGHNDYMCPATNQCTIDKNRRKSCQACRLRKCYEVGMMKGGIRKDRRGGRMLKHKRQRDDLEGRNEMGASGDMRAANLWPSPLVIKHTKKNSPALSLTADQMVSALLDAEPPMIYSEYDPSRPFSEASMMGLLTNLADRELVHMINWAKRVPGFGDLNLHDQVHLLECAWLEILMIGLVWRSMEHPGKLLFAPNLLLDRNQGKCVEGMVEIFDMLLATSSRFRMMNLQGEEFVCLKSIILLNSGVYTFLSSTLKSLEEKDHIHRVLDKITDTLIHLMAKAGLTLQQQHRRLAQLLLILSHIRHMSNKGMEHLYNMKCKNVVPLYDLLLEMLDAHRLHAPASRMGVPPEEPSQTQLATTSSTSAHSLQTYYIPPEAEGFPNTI

CC(C)C1OCCN1CCOC(=O)NCCCCCCNC(=O)OCCN1CCOC1C(C)C (stereo not drawn)
inactive: [3] | [4] | [5] | [6] | [7] | [8]
active: [1] 16.3 nM | [2] 16.3 nM

Nc1ccc(S(=O)(=O)Nc2cnc3ccccc3n2)cc1
inactive: [9] | [10] | [11] | [12] | [13] | [14] | [15]

O=C(C1CCCCC1)N1CC(=O)N2CCc3ccccc3C2C1 (stereo not drawn)
inactive: [9] | [11] | [13] | [14] | [16]

O=[N+]([O-])c1cc(S(=O)(=O)Nc2ccccc2)ccc1Nc1ccccc1
active: [1] 2980 nM | [2] 2980 nM | [3] 33.7 µM and 31.5 µM | [4] 25.9 µM and 16.2 µM | [5] 15.3 µM and 10.8 µM | [6] 20 µM and 7.26 µM | [8] 31 µM and 36.6 µM
inactive: [7]

CNC(=C[N+](=O)[O-])NCCSCc1csc(CN(C)C)n1
inactive: [9] | [10] | [11] | [17] | [18] | [12] | [19] | [14] | [16]

COc1ccc(C(=O)c2ccccc2O)c(O)c1
inactive: [3] | [4] | [5] | [6] | [7] | [8]
active: [1] 21.5 nM | [2] 5.33 nM

Oc1cccc2ccccc12
inactive: [9] | [10] | [11] | [13] | [19] | [14] | [16]

CO[Si](CCCNCCN)(OC)OC
inactive: [18] | [12] | [15]

O=C(O)c1cc(Cl)cc(Cl)c1O
inactive: [17] | [13] | [19] | [14] | [15] | [16]

CC(=O)OC(C)(C)Cc1ccccc1
inactive: [17] | [18] | [14] | [15]

COc1ccccc1Oc1c(NS(=O)(=O)c2ccc(C(C)(C)C)cc2)nc(-c2ncccn2)nc1OCCO
inactive: [1] | [2] | [3] | [4] | [5] | [6] | [7] | [8]

CCCCCCCCCCCCSC#N
active: [20] 6160 nM

CC(C)(C)NC(=O)[C@@H]1CN(Cc2cccnc2)CCN1C[C@@H](O)C[C@@H](Cc1ccccc1)C(=O)N[C@H]1c2ccccc2C[C@H]1O
inactive: [11] | [17] | [18] | [13]

COc1cccc(OC)c1C(=O)O
inactive: [9] | [11] | [18] | [12] | [19] | [15]

COc1ccc2ccccc2c1
inactive: [9] | [10] | [11] | [17] | [12] | [13] | [19]

CCCCC(CC)COC(=O)C=Cc1ccc(OC)cc1 (stereo not drawn)
inactive: [16] | [3] | [4] | [5] | [6] | [7] | [8]
